Screening data as filed in PubChem.
ELG1 repair inh – blocks ELG1-dependent DNA repair in HEK293T cells; HEK293T ELG1-luciferase reporter, luminescence, 16 h; DNA damage induced by 5-fluorouridine; AID 504467; hit rate 2.3% among 330,000; Potency, µM (series often up to 46.1 µM), for inactives: top-dose activity change, negative = inhibition, most hits filed as inhibitors; note: potency is the fitted concentration of half-maximal effect; nearly all actives have a fitted effect of over 55% in size
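Cells (2,000 per well) received 5-fluorouridine plus test compound or DMSO and were incubated 16 hr at 37 °C, 5% CO2. Luciferase activity was read by luminescence 30 min after ONE-Glo addition; signal suppression marked inhibition of damage-induced ELG1 function.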
IL1B secr inh – inhibitors of inflammasome signaling (IL-1 beta secretion); THP-1 LPS/ATP IL-1B secretion, AlphaLISA, 16 h; active compounds read low; activity change, % at 57.5 µM; hit rate 4.7% among 360,000; in the data active = activity change below about -50%; inconclusive = mostly about -30% to -49%
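THP-1 cells pretreated 1 hr with compounds (up to 57.5 uM final), then stimulated with LPS (250 ng/mL final) plus ATP (1.25 mM final); secreted IL-1B measured by AlphaLISA after 16 hr, decreased signal indicating inhibition.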
TDP1 cell noCPT – qHTS for Inhibitors of human tyrosyl-DNA phosphodiesterase 1 (TDP1): qHTS in cells in absence of CPT; hit rate 15% among 420,000; Potency, µM (series often up to 46.2 µM), for inactives: at the top dose activity change, negative = growth inhibition, usual class: inhibitors; DT40 Tdp1-/- hTDP1 cells, no CPT, ATP luminescence, 48 h; AID 686978, 2013; note: potency is the fitted concentration of half-maximal effect; nearly all actives have a fitted effect of over 55% in size
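No-CPT arm: Tdp1-/-;hTDP1 DT40 cells (400/well) plus compounds, incubated ≥48 hr at 37 °C. Readout CellTiter-Glo luminescence.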
HT1080 IDH1KD tx – toxicity to HT-1080 IDH1 knockdown cells (counter line) | Potency, µM (doses to about 46.1 µM), inactives show top-dose activity, negative = toxicity, hits mostly cytotoxic | hit rate 2% among 360,000 | HT-1080 IDH1 knockdown viability, ATP luminescence, 48 h;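 note: potency is the fitted concentration of half-maximal effect; 0% = DMSO wells and -100% = cell-free medium wells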
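Luminescent ATP read-out (CellTiter-Glo, 10 min at room temperature) after 48 h compound exposure at 37 °C gave viability of IDH1-knockdown HT-1080 cells. Activity was normalised to DMSO and cell-free wells, then fitted as concentration-response curves.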
HT1080NT lethal – kills 2HG-producing HT-1080-NT fibrosarcoma cells | HT-1080-NT fibrosarcoma viability, CellTiter-Glo ATP luminescence, 48 h | Potency, µM (top dose mostly 46.1 µM), without a hit: at the highest dose activity, negative = less viability, hits mostly cytotoxic | hit rate 1.6% among 360,000 | AID 686970;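 note: NT is the 2HG producing partner of a matched IDH1 knockdown line; potency is the fitted concentration of half-maximal effect; 0% = DMSO-treated cells and -100% = media-only wells without cells; nearly all actives have a fitted effect of over 55% in size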
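750 cells/well, RPMI + 5% FBS; 2 h settle, compound pin-transfer, 48 h at 37 degrees C. CellTiter-Glo 10 min RT, luminescence. Normalized to DMSO and media-only wells.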
DT40 TDP1 CPT – growth inhibition of DT40 Tdp1-/-;hTDP1 cells with camptothecin (screen for TDP1 inhibitors). AID 686979. chicken DT40 Tdp1-/-;hTDP1 cells + 20 nM CPT, ATP luminescence, 48 h. hit rate 12% among 420,000. Potency, µM (titrated, usually from 46.2 µM), inactives show at the top dose activity change, negative = growth inhibition, usual class: inhibitors; note: potency is the fitted concentration of half-maximal effect; nearly all actives have a fitted effect of over 55% in size
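Chicken DT40 Tdp1-/- cells complemented with human TDP1, 400 cells/well, exposed to compounds plus 20 nM camptothecin for at least 48 h at 37 C; viability read as ATP content by CellTiter-Glo luminescence.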
Numbers without * were called inactive; ? = inconclusive; nt = no result shown; ! = not confirmed by another sample; [ ] = dose if it differs, or a comment. An excerpt weighted towards active compounds, which were near 19% of everything screened. Unless noted, calls come from the whole dose curve; as a rule, active = well fitted curve in the direction sought with a large enough effect; inconclusive = small, poorly fitted or top-dose-only effect, or another doubt; inactive = no such curve, though single readings can be large; an effect the other way counts as inactive or inconclusive. Unless noted, % is set by controls: 0 for no effect and ±100 for the full control effect.

SMILES	ELG1 repair inh	IL1B secr inh	TDP1 cell noCPT	HT1080 IDH1KD tx	HT1080NT lethal	DT40 TDP1 CPT
Cc1ccn2c(NCc3ccccc3)c(-c3cccc(SC4CCCCC4)c3)nc2c1	?	-79.4*!	?	?	?	23.1µM*
CCN(CC)S(=O)(=O)c1ccc(C(=O)NCCSc2c(-c3ccc(C)cc3)[nH]c3ccccc23)cc1	nt	nt	8.2µM*	nt	nt	5.8µM*
CCCN(CCC)C(=O)C1CCCN(c2ncnc3onc(-c4ccc(F)cc4)c23)C1 (stereo not given)	nt	nt	16.4µM*	nt	nt	5.17µM*
COc1ccc(C(C(=O)NCC2CCCO2)N(Cc2cccs2)C(=O)c2snc(C(N)=O)c2N)cc1OC (stereo not given)	?	5.7	-19.8%	-3.1%	8.3%	-28.0%
O=c1c([N+](=O)[O-])cccn1Cc1cccc(Cl)c1	3.2%	16.7	-9.6%	-1.4%	-2.7%	-1.7%
COCCNC(=S)N(C)[C@H]1C[C@H]2c3cc(Oc4ccccc4C)ccc3CCN2C(=O)[C@H]1[C@H](C)O	nt	-21.3	8.2µM*	-0.2%	-7.4%	14.6µM*
Cc1cccc2cc(CNCC3CCCO3)c(Cl)nc12 (stereo not given)	7.1%	0.0	-13.4%	-2.0%	1.3%	7.3%
CCCNC(=O)COC(=O)c1c2c(nc3ccccc13)CCC2	-13.4%	29.5	?	1.4%	-4.3%	?
COC(=O)c1cc2sccc2n1Cc1nc(-c2cccc(Br)c2)oc1C	nt	nt	-12.8%	nt	nt	-16.0%
CN(CCc1ccccn1)C(=S)NC(=O)c1ccco1	0.6%	20.7	?	8.6%	6.2%	?
CCCCCCN(C(=O)CCCN1C(=O)NC(c2ccc(-c3ccccc3)cc2)C(C(=O)OCc2ccccc2)=C1C)C(C)C(=O)NCCCC (stereo not given)	?	?	16.4µM*	-5.5%	-14.4%	?
CC(C)Cc1ccc(S(=O)(=O)N2CCCC2)cc1	-0.9%	-3.3	?	6.2%	6.6%	?
CCOC(=O)Cn1ccc2cc(S(=O)(=O)N3CCCC3)ccc21	nt	32.7	-0.6%	7.2%	8.6%	-2.9%
COc1cc2c(cc1OC)C(C)N(C(=O)Nc1ccc(F)cc1)CC2 (stereo not given)	?	-0.6	7.31µM*	?	?	13µM*
CCOc1ccc(CCNC(=O)c2ccc(-n3c(C)cc4c3CCC(C)C4)cc2)cc1OCC (stereo not given)	nt	nt	14.6µM*	nt	nt	14.6µM*
Cc1ccc(NC(=O)CSc2nc3ccccc3nc2N2CCCC2)cc1	?	-9.9	9.2µM*	-9.2%	-10.9%	11.6µM*
C=CCn1c(SCc2c(C)noc2C)nc2ccccc2c1=O	24.4%	40.0	0.794µM*	0.316µM*	0.562µM*	0.562µM*
Cc1c(C(=O)N2CCC(C(=O)Nc3ccc(F)cc3)CC2)sc2nc[nH]c(=O)c12	nt	nt	-8.9%	nt	nt	-1.3%
CC(=O)N1CCC(N(C(=O)Nc2ccc(C)c(F)c2)C(C)C)CC1	nt	nt	-2.0%	nt	nt	2.9%
CCc1c(O)nc(SCC(=O)N2CCc3cc(OC)c(OC)cc3[C@@H]2C)[nH]c1=O	-29.4%	-2.1	-4.5%	-0.8%	-2.2%	5.7%
CC1CN(S(=O)(=O)c2cc(C(=O)N(C)Cc3cccs3)ccc2Cl)CC(C)O1 (stereo not given)	-28.7%	31.7	?	1.9%	0.4%	?
CCN(CC)CCNC(=O)C1CCN(c2cc(C)nc3c(-c4ccc(Cl)cc4)c(C)nn23)CC1	nt	nt	4.11µM*	nt	nt	3.66µM*
CCCNC(=O)c1cc(C2CCCCN2S(=O)(=O)Cc2cccc(C(F)(F)F)c2)on1 (stereo not given)	nt	-8.7	-58.6%	9.9%	-10.4%	-29.3%
CC(=O)Nc1ccc(CN(C)CC2CCCN(CCc3cccc(C(F)(F)F)c3)C2)cc1 (stereo not given)	-2.5%	-69.2*	?	20.6µM*	?	13µM*
CCOC(=O)[C@H]1[C@H]2COc3ccc(C)cc3[C@@H]2N2C(=O)c3ccc(C)cc3NC(=O)[C@@]12C	-3.9%	0.0	?	-4.3%	-2.8%	23.1µM*
SMILES	ELG1 repair inh	IL1B secr inh	TDP1 cell noCPT	HT1080 IDH1KD tx	HT1080NT lethal	DT40 TDP1 CPT
COCCN(C(=O)CSc1nnc(-c2cccs2)n1N)c1c(N)n(Cc2ccccc2)c(=O)[nH]c1=O	0.5%	8.3	4.7%	14.5%	13.4%	8.6%
CC1CCC2(CC1)NC(=O)N(CC(=O)N1CCN(c3ccccc3)CC1)C2=O (stereo not given)	4.1%	6.2	-0.2%	0.1%	-1.9%[9.24 µM]	-21.4%
O=C(Nc1cccc(C(F)(F)F)c1)c1cccnc1N1CCN(c2ccccc2)CC1	?	-77.3*	18.4µM*	-2.3%[9.24 µM]	?	?
CC(O)CNc1nc2c(c(=O)n(C)c(=O)n2C)n1CCc1ccccc1 (stereo not given)	?	26.8	16.4µM*	-18.2%	1.1%	?
Cc1cc(C)cc(NC(=O)Cn2c(=O)n(CC(=O)NCCc3ccccc3)c(=O)c3ccccc32)c1	nt	nt	-20.3%	nt	nt	-21.3%
CCCCc1ccc(NC(=O)CSc2nc(=O)n3cc(C)ccc3n2)cc1	7.3%	73.6	?	-14.6%	-16.1%	?
COc1ccc(N=Nc2nc(-c3ccccc3)c(-c3ccccc3)[nH]2)cc1	?	?	16.4µM*	-2.4%	-8.8%	?
Cn1c(N)c(C(=O)COC(=O)Cc2cccc(C(F)(F)F)c2)c(=O)n(C)c1=O	-13.6%	-1.1	?	2.0%	2.5%	-26.6%
COc1cccc2sc(=NC(=O)CS(=O)(=O)c3ccc(F)cc3)n(C)c12	0.0%	13.6	11.6µM*	-2.3%	6.0%	?
CCOc1ccc(CCNC(=O)c2cccc(S(=O)(=O)N3CCCC3)c2)cc1OCC	?	15.8	?	-11.7%	-9.4%	?
Cc1nc2c(C)cccc2cc1C(=O)N/N=C/c1ccc(O)cc1	-19.0%	-9.3	?	?	?	29.1µM*
